5 compounds from PubChem BioAssay AID1347074 (Center for Chemical Genomics, University of Michigan, 2019) can be followed below.

Out of some 47,000 compounds screened, about 2,800 (6%) were called active. Only a selection was taken, and actives are over-represented in it overall. Unmarked numbers belong to inactive results. Cut-off read from the data, not from the text of the source: active = z-score above about 3 (passing the limit was not always enough); inactive = the rest.

For this assay, the target named is Endoribonuclease Dicer (Homo sapiens) (UniProt Q9UPY3). Briefly: Dicer cleavage of pre-miR-21 blockers – biochemical, cat-ELCCA, chemiluminescence, primary screen (AID 1347074).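 Note: plate controls were vehicle for no effect and no enzyme for full effect; higher signal means more uncleaved substrate so more Dicer inhibition.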 The following applies: cat-ELCCA pre-miR-21 Dicer processing, at 25 µM, hits give high values.
Endoribonuclease Dicer (Homo sapiens), sequence (Q9UPY3 whole entry, looked up): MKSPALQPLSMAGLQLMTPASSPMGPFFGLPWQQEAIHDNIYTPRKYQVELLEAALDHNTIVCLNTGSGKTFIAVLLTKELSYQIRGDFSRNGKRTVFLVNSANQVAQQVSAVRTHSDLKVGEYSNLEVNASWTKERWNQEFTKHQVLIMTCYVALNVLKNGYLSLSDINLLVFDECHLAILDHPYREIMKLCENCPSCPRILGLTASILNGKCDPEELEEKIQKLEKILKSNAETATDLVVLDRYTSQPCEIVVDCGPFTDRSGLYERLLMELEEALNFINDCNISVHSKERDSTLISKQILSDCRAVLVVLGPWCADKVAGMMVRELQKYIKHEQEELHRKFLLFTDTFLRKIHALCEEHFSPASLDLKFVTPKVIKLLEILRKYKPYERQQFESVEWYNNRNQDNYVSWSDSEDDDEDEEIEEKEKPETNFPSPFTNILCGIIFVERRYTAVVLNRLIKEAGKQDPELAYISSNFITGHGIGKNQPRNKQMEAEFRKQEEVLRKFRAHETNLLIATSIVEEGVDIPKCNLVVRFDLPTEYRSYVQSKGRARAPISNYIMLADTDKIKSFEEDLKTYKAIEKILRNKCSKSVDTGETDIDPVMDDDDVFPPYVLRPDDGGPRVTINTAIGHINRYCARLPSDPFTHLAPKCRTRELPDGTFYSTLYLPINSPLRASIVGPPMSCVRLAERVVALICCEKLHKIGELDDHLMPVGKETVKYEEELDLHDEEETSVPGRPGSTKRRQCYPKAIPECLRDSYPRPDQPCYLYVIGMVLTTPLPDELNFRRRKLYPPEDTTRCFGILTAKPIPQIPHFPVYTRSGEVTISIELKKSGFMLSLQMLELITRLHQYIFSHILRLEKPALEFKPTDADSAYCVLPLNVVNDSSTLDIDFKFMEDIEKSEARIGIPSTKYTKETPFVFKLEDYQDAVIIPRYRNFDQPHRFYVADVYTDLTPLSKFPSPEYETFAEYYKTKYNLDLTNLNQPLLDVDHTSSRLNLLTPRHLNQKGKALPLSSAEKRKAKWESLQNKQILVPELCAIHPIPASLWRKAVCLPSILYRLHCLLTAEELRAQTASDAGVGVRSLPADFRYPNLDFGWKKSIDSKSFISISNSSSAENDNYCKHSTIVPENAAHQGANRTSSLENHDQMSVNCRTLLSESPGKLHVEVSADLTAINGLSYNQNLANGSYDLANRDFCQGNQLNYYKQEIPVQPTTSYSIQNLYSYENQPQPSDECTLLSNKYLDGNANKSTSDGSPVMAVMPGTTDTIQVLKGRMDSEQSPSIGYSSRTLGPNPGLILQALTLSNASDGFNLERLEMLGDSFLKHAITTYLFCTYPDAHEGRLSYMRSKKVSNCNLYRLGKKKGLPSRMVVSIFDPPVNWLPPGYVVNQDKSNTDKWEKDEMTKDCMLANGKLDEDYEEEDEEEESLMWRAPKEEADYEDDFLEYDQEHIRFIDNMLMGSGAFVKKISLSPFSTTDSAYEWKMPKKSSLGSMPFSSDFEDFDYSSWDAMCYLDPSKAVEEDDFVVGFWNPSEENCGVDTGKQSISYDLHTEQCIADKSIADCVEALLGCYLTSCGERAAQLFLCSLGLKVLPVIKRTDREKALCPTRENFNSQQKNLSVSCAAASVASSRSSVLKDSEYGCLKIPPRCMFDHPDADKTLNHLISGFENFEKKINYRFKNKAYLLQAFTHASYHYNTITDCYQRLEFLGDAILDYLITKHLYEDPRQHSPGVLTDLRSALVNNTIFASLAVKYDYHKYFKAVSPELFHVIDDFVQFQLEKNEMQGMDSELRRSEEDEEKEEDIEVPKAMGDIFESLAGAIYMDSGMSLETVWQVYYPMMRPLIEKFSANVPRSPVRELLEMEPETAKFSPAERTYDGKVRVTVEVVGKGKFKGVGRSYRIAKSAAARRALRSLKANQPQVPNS
Take `CCOc1c(Br)cc(CNCCc2c[nH]c3ccccc23)cc1OC`: the z-score was 6.45 (active). For `Cc1cccc(-c2nc(C)cc(OC(=O)N(C)C)n2)c1` the value was -0.47; for `CN(C)C(=O)Oc1nnc(SCCS(=O)(=O)c2ccc(F)cc2)n1C1CC1`, -1.56; for `CC[N+]1(C)CCCC(OC(=O)C(O)(c2ccccc2)c2ccccc2)C1` (stereo not given), -0.07. To `Fc1ccccc1CN1CCN(Cc2ccc3c(c2)OCO3)CC1` belongs -0.5.
